# In all, about 150,000 compounds went through this assay and about 6,500 (4.3%) were called active. Another 12% or so got no clear call; they are omitted. Many of the other results were omitted from the sample, so actives are more common in it than they were. Unmarked numbers belong to inactive results. The call rests on the fitted dose curve; in most records, active means well fitted inhibition curve with a large enough effect (not every such curve was filed as active); inconclusive means small, poorly fitted or top-dose-only effect, or another doubt; inactive means no such curve, though single readings can be large or run the other way.
# Biological target: 15-hydroxyprostaglandin dehydrogenase [NAD(+)] (Homo sapiens) (UniProt P15428)
# Assay: qHTS Assay for Inhibitors of HPGD (15-Hydroxyprostaglandin Dehydrogenase)
# Conditions: purified HPGD, NADH fluorescence kinetic, PGE2 substrate; activity change, negative = inhibition: stronger effect = lower value
# Method in brief: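 NADH formation kinetics: reaction with 30 uM PGE2 and 1 mM NAD+ (final), 20 nM enzyme, Tris-HCl pH 8 with Tween 20, after 15 min compound preincubation at room temperature. Fluorescence change, last versus first of five reads.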
# On the % scale 0 is the no-effect control and ±100 the full control effect; potency means the concentration at half of the fitted maximal effect.
# Sequence of 15-hydroxyprostaglandin dehydrogenase [NAD(+)] (Homo sapiens) (P15428 whole entry, looked up): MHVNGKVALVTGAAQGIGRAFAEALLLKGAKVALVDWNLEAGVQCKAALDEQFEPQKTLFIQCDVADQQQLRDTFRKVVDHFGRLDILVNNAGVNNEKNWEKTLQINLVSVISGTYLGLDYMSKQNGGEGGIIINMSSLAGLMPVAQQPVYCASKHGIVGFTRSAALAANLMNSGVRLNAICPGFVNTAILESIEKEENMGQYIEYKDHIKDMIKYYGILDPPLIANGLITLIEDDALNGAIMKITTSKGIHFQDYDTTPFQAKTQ
Structure (SMILES),"activity change, negative = inhibition",Potency
COc1ccc(OC(C)C(=O)NCCc2nc3ccccc3[nH]2)cc1 (stereo unspecified),-0.239%,
CN(C)S(=O)(=O)c1cccc(NC(=S)N/N=C/C(=O)c2ccccc2)c1,-16%,
CCN(C(=O)COC(=O)c1cc(NS(=O)(=O)c2ccc(Cl)c([N+](=O)[O-])c2)ccc1O)C1CCCCC1,-7.74%,
Cc1cccc(NC(=O)c2sc3nc4c(c(-c5ccco5)c3c2N)CCC4)c1,-21.6%,
CC1(C)CC(=O)C(N=Nc2ccc(S(=O)(=O)N3CCCCCC3)cc2)=C(O)C1,,25.1 µM (active)
COCC(C)n1c(C)cc(C(=O)CSc2cc(C)c3ccccc3n2)c1C (stereo unspecified),-10.7%,
CCOC(=O)CSc1nnc(-c2ccncc2)o1,-12.2%,
CCOC(=O)c1c(C)[nH]c(C(=O)NCc2ccccc2OC)c1C,-7.72%,
Cc1nnc(SCC(=O)N2CCOCC2)[nH]c1=O,-12.2%,
COc1ccc(CNC(=O)CN(Cc2ccc(Cl)cc2)S(C)(=O)=O)cc1,-5.79%,
Cc1cccc(C(=O)NCC(=O)OCC(=O)N2CC3(C)CC2CC(C)(C)C3)c1 (stereo unspecified),-5.91%,
O=C(CCl)NNc1cccc(Cl)n1,,28.2 µM (active)
O=C(CNC(c1ccccc1)c1ccccc1)Nc1ccc(F)cc1,-9.88%,
Cc1cc(C)cc(C(=O)N2CCN=C2SCc2ccc([N+](=O)[O-])cc2)c1,-11.7%,
Cc1sc2nc(CSCC(=O)Nc3c(Cl)cccc3Cl)[nH]c(=O)c2c1C,-14%,
Cc1nc(SCC(=O)c2ccccc2)c([N+](=O)[O-])[nH]1,-5.29%,
Cc1ccc(NC(=O)c2oc(=O)c3ccccc3c2-c2ccccc2)c(C)c1,-2.46%,
CCc1ccc(C2N3CC4([N+](=O)[O-])CN2CC([N+](=O)[O-])(C3)C4(C)C)cc1 (stereo unspecified),2.32%,
CCOC(=O)c1sc(=S)n2c1[nH]c(=O)c1ccc(C(=O)OC)cc12,,8.91 µM (active)
COc1cccc2c(O)cc(=O)n(C)c12,-2.82%,
CCn1cc(CNC(=O)c2cc([N+](=O)[O-])c(C)c([N+](=O)[O-])c2)cn1,-7.17%,
C/C(=N\NC(=O)c1ccc(NS(=O)(=O)c2cccs2)cc1)c1ccc2ccccc2c1,-21.6%,
COc1ccc(Br)cc1C(=O)Nc1cccc(C)c1C,-28.1%,

Structure (SMILES),"activity change, negative = inhibition",Potency
Cc1ccc(CCCOC(=O)C[N+]2(C)CCCC2)cc1,-8.3%,
CC(NC(=O)c1ccc(Cl)cc1)C(=O)N1CCCCC1 (stereo unspecified),-4.27%,
C=CCn1c(CSc2nc3ccccc3s2)nnc1SCC(=O)NCc1ccco1,,17.8 µM (active)
O=C(Nc1cn(-c2ccccc2)nc1-c1ccccc1)c1ccccc1,-2.03%,
Nc1nc(SCCOc2ccccc2)n[nH]1,-1.6%,
CSc1ccccc1C(=O)Nc1cccc(C(C)=O)c1,-4.99%,
C=C(C(C)=O)C(O)c1ccc([N+](=O)[O-])cc1 (stereo unspecified),-15.8%,
Cc1cccc(-n2c(N)cc(=O)nc2SC(C)C(=O)NC2CCCCC2)c1 (stereo unspecified),-19.7%,
CCOC(=O)C1=C(C)OC(N)=C(C#N)C1c1cncc(-c2ccc(F)cc2)c1 (stereo unspecified),-9.79%,
O=C(c1ccc2c(c1)OCO2)N1CCNc2ccccc2C1,,25.1 µM (active)
CCOc1ccc2cc(C#N)c(SCC(=O)OC)nc2c1,-15%,
CCCc1nnc(NC(=O)CN2C(=O)c3ccccc3S2(=O)=O)s1,,14.1 µM (active)
COc1ccc(N2C(=O)CNC2=S)cc1,-14.3%,
COc1cc(OC)nc(N/N=C(\c2ccccc2)c2ccncc2)n1,-10.6%,
COc1ccccc1NC(=O)CSc1nc2sc(C)c(C)c2c(=O)n1Cc1ccco1,-18.7%,
Cc1ccccc1-n1nc(C)c2cc(C(=O)NC3CC3)sc21,,22.4 µM (active)
COCCNC(=O)c1ccc(N2CCC3(CC2)OCCO3)c([N+](=O)[O-])c1,-17.4%,
CSC1=N/C(=C\c2ccc3c(c2)OCO3)C(=O)S1,-15.7%,
CCOC(=O)c1sc(NC(=O)CSc2ncccn2)c(C#N)c1C,-17.5%,
Nc1ccc(Oc2ccc(Cl)cc2)cc1,-8.65%,
CCC(C)NC(=O)CCCc1ccccc1 (stereo unspecified),-18.7%,
O=C(Cc1ccccc1)NNS(=O)(=O)c1ccc([N+](=O)[O-])cc1,-13.6%,
O=C(Nn1c(SCc2ccc([N+](=O)[O-])cc2)nc2ccccc2c1=O)c1ccc(F)cc1,-26.2%,

Structure (SMILES),"activity change, negative = inhibition",Potency
COc1ccc(-c2csc(NC(=O)COC(=O)Cc3ccc(Cl)cc3Cl)n2)cc1,-9.05%,
COc1ccc(C/C(C)=N/NC(=O)c2ccncc2)cc1,-13.4%,
COC1=CCC2([N+](=O)[O-])CN(CC(=O)O)CC1([N+](=O)[O-])C2 (stereo unspecified),-5.2%,
CC(=O)Nc1ccc(S(=O)(=O)NCCc2ccccc2)cc1,-7.41%,
O=C(NCc1ccco1)c1ccc(Cn2c(=O)c3sccc3n(Cc3ccc(F)cc3)c2=O)cc1,-17.7%,
O=C(N/N=C/c1c(Cl)[nH]c2ccccc12)c1sc2ccccc2c1Cl,-16.9%,
Cc1ccc(-n2c(Cc3cccs3)nnc2SCC(=O)OC(C)C)cc1,-15.1%,
O=c1c2ccccc2c(-c2ccccc2)nn1Cc1ccccc1,-16.5%,
CNC(=O)c1csc(-c2ccccc2)n1,-8.99%,
COc1ccc(NS(=O)(=O)c2ccc(NC(=O)C(C)(C(F)(F)F)C(F)(F)F)cc2)nn1,-19.1%,
CCOC(=O)c1nnn(-c2nonc2-n2cccc2)c1CN1CCOCC1,-13.3%,
CCn1c(=O)cc(SCC(=O)NCCC2=CCCCC2)c2ccccc21,,7.08 µM (active)
CC1=C(C(N)=O)C(c2ccc3c(c2)OCO3)n2nc(-c3cccc(C)c3)nc2N1 (stereo unspecified),-3.51%,
CC(Sc1nnc2c(n1)C1CCC2(C)C1(C)C)C(=O)Nc1ccccc1 (stereo unspecified),-10.3%,
O=C(/C=C/c1ccc(Cl)cc1Cl)NCc1ccco1,,15.8 µM (active)
Cc1cc2cc(CNC(=O)c3cccs3)ccc2[nH]1,,7.08 µM (active)
COC(=O)c1cc(C(=O)OC)cc(N2C(=O)CC(N3CCN(c4ccccc4)CC3)C2=O)c1 (stereo unspecified),-19.8%,
Cc1c(Cl)cccc1NC(=O)CC1SC(=NCC2CCCO2)NC1=O (stereo unspecified),-12.3%,
Cc1[nH]n(-c2cccc(Cl)c2)c(=O)c1-c1ccc(Cl)cc1,-13%,
CN(c1ccc(C(=O)NCc2ccccn2)cc1)S(C)(=O)=O,-25.1%,
CCOc1ccc(-c2n[nH]c(=S)n2/N=C/c2cc3c(cc2[N+](=O)[O-])OCO3)cc1,,3.55 µM (active)
Cc1cccc(N2Cc3ccccc3C2=NC(=O)c2ccc(Cl)nc2)c1,-15.5%,
Cc1cccc(Cn2c(SCCO)nc3c2c(=O)n(C)c(=O)n3C)c1,-7.66%,

Structure (SMILES),"activity change, negative = inhibition",Potency
N#CC1=C(SCc2ccccc2)NC(=O)C(C#N)C12CCCC2 (stereo unspecified),,17.8 µM (active)
c1ccc(-n2ncc3c(N4CCCC4)ncnc32)cc1,-12.9%,
O=c1[nH]c(-c2cccs2)nc2ccccc12,,15.8 µM (active)
O=C(CCc1nc2ccccc2c(=O)[nH]1)OCC(=O)c1cccc(Cl)c1,-9.26%,
CCCCC(=O)Nc1ccc2c(c1)OCCO2,,25.1 µM (active)
O=C(Cc1cccs1)Nc1cccc(-c2nc3ccccc3[nH]2)c1,-8.46%,
CCOC(=O)c1sc(NC(=O)c2ccncc2)nc1C,-16.2%,
CCOc1ccc(N2C(=O)CC(N(O)c3ccccc3)C2=O)cc1 (stereo unspecified),-7.04%,
CC(C)NS(=O)(=O)c1ccc(OCC(=O)Nc2ccc3c(c2)OCCO3)cc1,0.139%,
OC[C@H]1O[C@@H](n2cnc3c(NC4CCCC4)ncnc32)[C@H](O)[C@H]1O,-4.78%,
O=C1CCC[C@@H]2CC(N3CCCCC3)C[C@@H]3CCN1[C@H]23 (stereo partly specified),-1.93%,
CC(=O)Nc1cccc(/C(C)=N/NC(=O)c2c(-c3ccccc3Cl)noc2C)c1,-6.16%,
O=C(CSc1nnc(-c2cccnc2)n1CCc1ccccc1)NCc1ccccc1,-12.6%,
CC(C)C1=CC2=CC[C@H]3[C@](C)(C(=O)O)CCC[C@]3(C)C2CC1 (stereo partly specified),-6.95%,
CCN(C(=O)COC(=O)c1c(NC(C)=O)sc(C)c1C)C1CCS(=O)(=O)C1 (stereo unspecified),-23.1%,
O=[N+]([O-])c1c(NCCO)cc(Sc2nc3ccccc3s2)c2nonc12,,11.2 µM (active)
CS(=O)(=O)Nc1ccc(C(=O)N2CCCC2)cc1,,20 µM (active)
C=CCNC(=S)NNC(=O)c1ccc(Br)o1,-14.9%,
CC(=O)Nc1ccc(/C(C)=N/NC(=O)CN(c2ccccc2Br)S(C)(=O)=O)cc1,-3.71%,
O=C(Nc1ccccc1N1CCN(C(=O)c2ccccc2)CC1)c1ccc2c(c1)OCO2,-1.04%,
Cc1c(C(=O)NCC2CCCO2)sc2nc(-c3ccccc3)cn12 (stereo unspecified),,28.2 µM (active)
COC(=O)c1sccc1NC(=O)COc1ccc(Cl)cc1,-12%,

# Reference: PubChem BioAssay AID894 (National Center for Advancing Translational Sciences (NCATS), 2007)
